Laboratory results: the supplement of paper PMC9254222
Over roughly 1,100 compounds, “Renilla luciferase signal (cell health) relative to plate median” has its median near 0.97; the highest 2% begin near 1.6. This is one part of a sample in which the highest values are shown more often than they occur.

Test system: HEK293T (UBE3A T485A transfected, BAR Wnt reporter)
Experiment: Renilla luciferase signal (cell health) relative to plate median (fold (linear ratio)); higher = higher Renilla signal
Details: 24 h
Method in brief: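 Chemicals at 0.01–100 uM were left on transfected HEK293T cells for 24 h, after a four-hour wait following transfection. The cells held a BAR firefly luciferase Wnt reporter, TK-Renilla and an expression plasmid. Wnt activity, as the firefly/Renilla ratio from a Dual-Glo luciferase readout, and cell health, as raw Renilla, were median-centred within each plate. Results average four biological replicates.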

Row | SMILES | Renilla luciferase signal (concentration: 0.1 uM) | Renilla luciferase signal (concentration: 1 uM) | Renilla luciferase signal (concentration: 10 uM) | Renilla luciferase signal (concentration: 100 uM) | Renilla luciferase signal (concentration: 0.01 uM)
1 | CCN(CC)C(=O)c1cc(S(=O)(=O)Cc2ccccc2)c(N2CCC(c3ccccc3)CC2)cc1N(CC)CCN(C)C.O=C(O)C(F)(F)F [HMR1171 trifluoroacetate (1:1)] | 0.802 | 0.767 | 0.648 | 0.249 | 
2 | CC(C)(C)C(O)C(Cc1ccc(Cl)cc1)n1cncn1 (stereo not drawn) [Paclobutrazol] | 1.16 | 1.06 | 1.22 | 1.62 | 1.25
3 | c1ccc2c(c1)ccc1ccccc12 [Phenanthrene] | 0.817 | 0.792 | 0.858 | 0.898 | 
4 | CCOC(=O)C(C)(C)Oc1ccc(Cl)cc1 [Clofibrate] | 0.962 | 1.02 | 1.17 | 1.38 | 
5 | CCCCCC(=O)O [Hexanoic acid] | 1.26 | 1.16 | 1.24 | 1.41 | 
6 | CSC(=O)c1cccc2nnsc12 [Acibenzolar-S-methyl] | 1.18 | 1.05 | 1.07 | 1.8 | 0.985
7 | O=C1CCC(N2C(=O)c3ccccc3C2=O)C(=O)N1 (stereo not drawn) [Thalidomide] | 0.78 | 0.818 | 0.85 | 0.675 | 
8 | Cc1cc(NC(=O)C(=O)O)cc(C)c1Oc1ccc(O)c2c1CCC2 | 1.12 | 1.12 | 0.767 | 1.03 | 
9 | Nc1cccc2c(N)cccc12 [1,5-Naphthalenediamine] | 0.805 | 0.822 | 0.856 | 0.73 | 
10 | O=C1CN(N=Cc2ccc([N+](=O)[O-])o2)C(=O)N1 [Nitrofurantoin] | 0.891 | 1.01 | 1.69 | 0.345 | 
11 | CCCCCCCCOC(=O)c1cc(O)c(O)c(O)c1 [Octyl gallate] | 0.909 | 0.947 | 0.814 | 0.0786 | 
12 | S=C([S-])NCCNC(=S)[S-].[Mn+2] [Maneb] | 1.01 | 0.995 | 0.968 | 0.105 | 0.874
13 | CNCc1ccc(NC(=O)c2c[nH]c3c2C(=O)CCC3)cc1 | 0.616 | 0.8 | 0.437 | 0.144 | 
14 | COc1cccc(-c2ccc(/C=C\CN3CCCCCC3)cc2Cl)c1.Cl | 1.01 | 1.16 | 1.14 | 2.06 | 
15 | CCNc1ccccc1 [N-Ethylaniline] | 1.01 | 0.97 | 1.08 | 1.17 | 
16 | CC1(C)C(=O)N(Cl)C(=O)N1Cl [1,3-Dichloro-5,5-dimethylhydantoin] | 0.99 | 1.06 | 1.04 | 0.988 | 
17 | O=C(O)Cc1cc(I)c(Oc2ccc(O)c(I)c2)c(I)c1 [Tiratricol] | 0.92 | 1.07 | 0.852 | 0.382 | 
18 | C[C@]12C[C@H](O)[C@H]3[C@@H](CCC4=CC(=O)CC[C@@]43C)[C@@H]1CC[C@@H]2C(=O)CO [Corticosterone] | 0.641 | 0.712 | 0.847 | 0.636 | 
19 | CC(C)CCCCCCOC(=O)C1CCCCC1C(=O)OCCCCCCC(C)C (stereo not drawn) [Diisononyl cyclohexane-1,2-dicarboxylate] | 0.946 | 1.13 | 1.06 | 1.38 | 
20 | CN(C)c1ccc(C(=C2C=CC(=[N+](C)C)C=C2)c2ccc(N(C)C)cc2)cc1.[Cl-] [Gentian Violet] | 0.155 | 0.0242 | 0.0245 | 0.0226 | 
21 | Cc1ccc(C)c(O)c1C [2,3,6-Trimethylphenol] | 0.934 | 0.808 | 0.965 | 1.14 | 

Row | SMILES | Renilla luciferase signal (concentration: 0.1 uM) | Renilla luciferase signal (concentration: 1 uM) | Renilla luciferase signal (concentration: 10 uM) | Renilla luciferase signal (concentration: 100 uM) | Renilla luciferase signal (concentration: 0.01 uM)
22 | CCOCCO [2-Ethoxyethanol] | 1.23 | 1.26 | 1.38 | 1.66 | 
23 | CC1(C)NC(=O)N(c2ccc([N+](=O)[O-])c(C(F)(F)F)c2)C1=O [Nilutamide] | 1.05 | 1.09 | 0.995 | 0.268 | 
24 | OC12N=C(c3ccccc3)SC1Cc1cc(Cl)ccc12 (stereo not drawn) | 1.14 | 1.13 | 1.03 | 0.714 | 
25 | Cc1nc(-c2ccccn2)ncc1C(=O)Nn1cc(C)c2cc(F)ccc21 | 0.941 | 0.877 | 1.05 | 1.02 | 
26 | COCCOCCOC [Bis(2-methoxyethyl) ether] | 1.08 | 1.3 | 1.34 | 1.31 | 
27 | O=C(O)CCCCC(=O)O [Hexanedioic acid] | 0.851 | 0.762 | 0.865 | 1.08 | 
28 | CCCCCCCCCCCCCCO [1-Tetradecanol] | 0.93 | 0.831 | 0.94 | 0.92 | 
29 | Cn1cnc2c1c(=O)[nH]c(=O)n2C [Theobromine] | 0.97 | 0.856 | 1.15 | 1.22 | 
30 | CC(=O)O[C@]1(C(C)=O)CC[C@H]2[C@@H]3C=C(Cl)C4=CC(=O)[C@@H]5C[C@@H]5[C@]4(C)[C@H]3CC[C@@]21C [Cyproterone acetate] | 1.06 | 0.965 | 0.849 | 0.603 | 
31 | CCN(Cc1c(F)cccc1Cl)c1c([N+](=O)[O-])cc(C(F)(F)F)cc1[N+](=O)[O-] [Flumetralin] | 0.795 | 0.84 | 1 | 0.766 | 1.1
32 | O=C(O)c1ccccc1 [Benzoic acid] | 1.21 | 1.13 | 1.35 | 1.77 | 
33 | CCc1cc(C2=C(C(=O)[O-])N(c3ccccc3C(F)(F)F)S(=O)(=O)c3ccccc32)cc2c1OCO2.[K+] [Fandosentan potassium salt] | 1.01 | 1.1 | 0.887 | 0.331 | 
34 | [Cl-].[K+] | 0.999 | 1.06 | 1.02 | 1.88 | 1.13
35 | CCCOC(=O)NCCCN(C)C.Cl [Propamocarb hydrochloride] | 0.992 | 0.949 | 0.972 | 1.17 | 0.977
36 | Nc1ccc2c(c1)C(=O)c1ccccc1C2=O [2-Aminoanthraquinone] | 1.16 | 0.898 | 0.829 | 0.621 | 
37 | Cc1nc(C)nc(N2C[C@@H](C)N(c3ccnc([C@@H](C)O)n3)[C@@H](C)C2)n1 | 0.951 | 1.05 | 1.15 | 1.28 | 
38 | O=[N+]([O-])c1ccc(O)cc1 [4-Nitrophenol] | 0.863 | 0.956 | 0.876 | 0.736 | 
39 | CCCCCCCCCC(=O)O [Decanoic acid] | 0.743 | 0.768 | 0.634 | 0.979 | 
40 | Cc1occc(=O)c1O [Maltol] | 0.895 | 0.982 | 0.967 | 1.11 | 
41 | Cc1c(C)c2c(c(C)c1O)CCC(C)(CCCC(C)CCCC(C)CCCC(C)C)O2 (stereo not drawn) [Vitamin E (alpha-tocopherol)] | 1.02 | 0.963 | 1.28 | 1.99 | 1.15
42 | CCOC(=O)c1ccc([C@H]2CC[C@H](NC[C@H](O)COc3ccc(O)c(NS(C)(=O)=O)c3)CC2)cc1.Cl | 0.973 | 0.878 | 0.753 | 0.0262 | 

Row | SMILES | Renilla luciferase signal (concentration: 0.1 uM) | Renilla luciferase signal (concentration: 1 uM) | Renilla luciferase signal (concentration: 10 uM) | Renilla luciferase signal (concentration: 100 uM) | Renilla luciferase signal (concentration: 0.01 uM)
43 | NCc1cccc(C2CCN(C(=O)c3ccc(C#Cc4ccccc4F)o3)CC2)c1 | 1.16 | 0.989 | 1.04 | 1.31 | 
44 | NC(CCCP(=O)(O)O)C(=O)O (racemic) | 0.901 | 1.22 | 1.06 | 2.45 | 0.767
45 | O.O=C1[N-]S(=O)(=O)c2ccccc21.[Na+] [Sodium saccharin hydrate] | 1.05 | 1.15 | 1.35 | 1.71 | 
46 | CCc1ccc(O)c(C(C)(C)C)c1 [2-tert-Butyl-4-ethylphenol] | 1.28 | 1.07 | 1.02 | 1.22 | 
47 | O=C(N[C@@H](Cc1ccccc1)[C@@H](O)C(=O)N1C[C@@H](O)[C@@H](O)C1)c1cc2cc(Cl)ccc2[nH]1 [Ingliforib] | 0.797 | 0.711 | 0.851 | 0.148 | 
48 | Cc1ncc(CO)c(CO)c1O [Pyridoxine] | 0.951 | 0.873 | 1 | 1.14 | 
49 | c1ccc2ccccc2c1 [Naphthalene] | 1.18 | 1.14 | 1.33 | 1.64 | 
50 | C=CCc1ccc(OC)c(OC)c1 [Methyleugenol] | 0.897 | 0.832 | 0.797 | 0.924 | 
51 | Sc1nc2ccccc2s1 [2-Mercaptobenzothiazole] | 0.981 | 0.791 | 0.768 | 0.92 | 
52 | CCOc1ccc2[nH]cc(C(=O)NCc3ccccc3)c(=O)c2n1 | 1.05 | 1.12 | 1.22 | 0.85 | 
53 | O=C(O)c1cc(/N=N/c2ccc(S(=O)(=O)Nc3ccccn3)cc2)ccc1O [Sulfasalazine] | 0.788 | 0.885 | 0.691 | 0.277 | 
54 | CCCCCCCCCCCCCCCCCC(=O)O [Octadecanoic acid] | 0.913 | 0.958 | 0.923 | 1.4 | 
55 | Cn1cc[nH]c1=S [Methimazole] | 0.331 | 0.23 | 0.141 | 2.27 | 
56 | CCNc1cccc(C)c1 [N-Ethyl-3-methylaniline] | 1.02 | 0.916 | 0.98 | 0.872 | 
57 | CC[C@H]1CC[C@H](NCc2cc3c(cc2OC)[C@H]2C[C@H]2C(=O)N3C)[C@H](c2ccccc2)N1 | 0.925 | 0.69 | 0.042 | 0.0275 | 
58 | OCC(CO)(CO)CO [Pentaerythritol] | 0.898 | 1.02 | 1.08 | 2.01 | 
59 | COC(=O)CCCCC(=O)OC [Dimethyl adipate] | 0.854 | 0.917 | 0.874 | 1.11 | 
60 | COc1ccc(-c2ccc(=N)n(CCCC(=O)O)n2)cc1 | 0.914 | 0.864 | 0.935 | 1.38 | 0.946
61 | O=C(O)c1cccc(C[C@@H]2COc3ccc(OCc4nc5cc(F)ccc5s4)cc3[C@@H]2O)c1 | 1.04 | 1.05 | 1.17 | 0.94 | 
62 | CC(=O)OC1C(=O)C2(C)C(O)CC3OCC3(OC(C)=O)C2C(OC(=O)c2ccccc2)C2(O)CC(OC(=O)C(O)C(NC(=O)c3ccccc3)c3ccccc3)C(C)=C1C2(C)C (stereo not drawn) [Taxol] | 0.104 | 0.111 | 0.131 | 0.0793 | 0.147
